Laboratory results as given in PubChem BioAssay AID1903 (Southern Research Specialized Biocontainment Screening …, 2009).
“And” between values parts separate entries of the source, which are not always exact repeats. Equal entries are not always repeated. About 1,200 (0.39%) of roughly 310,000 compounds were called active. The rule behind the calls is not given here. Only a sample is shown. Entries with a potency or affinity are not part of this list.

Target: Large T antigen (Simian virus 40) (UniProt P03070)
Test: SV40 large T antigen inhibitors, biochemical (AID 1903)
Details: SV40 large T antigen ATPase/helicase inhibition assay; at 20 µM; hits give high values

Sequence of Large T antigen (Simian virus 40) (P03070 whole entry, looked up): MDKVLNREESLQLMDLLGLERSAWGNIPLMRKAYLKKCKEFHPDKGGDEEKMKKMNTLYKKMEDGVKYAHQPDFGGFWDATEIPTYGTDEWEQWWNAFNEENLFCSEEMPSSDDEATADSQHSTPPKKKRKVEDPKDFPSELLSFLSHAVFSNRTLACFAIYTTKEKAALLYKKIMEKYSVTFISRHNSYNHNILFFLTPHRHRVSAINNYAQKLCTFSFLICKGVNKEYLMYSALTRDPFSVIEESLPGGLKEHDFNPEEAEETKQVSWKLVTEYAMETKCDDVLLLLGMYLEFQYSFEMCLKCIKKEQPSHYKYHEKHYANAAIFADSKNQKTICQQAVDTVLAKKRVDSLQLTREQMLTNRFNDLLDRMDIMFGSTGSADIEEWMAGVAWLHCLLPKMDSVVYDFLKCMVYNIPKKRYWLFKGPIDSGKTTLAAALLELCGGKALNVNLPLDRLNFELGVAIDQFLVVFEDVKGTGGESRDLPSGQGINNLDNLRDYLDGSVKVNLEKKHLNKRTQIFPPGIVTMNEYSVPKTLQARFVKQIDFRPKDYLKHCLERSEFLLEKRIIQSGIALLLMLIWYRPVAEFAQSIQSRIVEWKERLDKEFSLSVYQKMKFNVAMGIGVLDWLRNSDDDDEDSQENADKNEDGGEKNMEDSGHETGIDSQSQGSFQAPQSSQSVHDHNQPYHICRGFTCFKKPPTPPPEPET

inhibition, inactive:
O=C(O)c1ccc(C(=O)C(=O)c2ccccc2)cc1 13.3%, Nc1ccc(C(=O)O)cc1 4.17% and 15.4% and 26%, Cc1cc(NC(=O)CCC(=O)N(Cc2ccccc2)C(C(=O)NC2CCCC2)c2ccco2)no1 (stereo not drawn) 10.2%, O=C(CS(=O)CC(=O)Nc1ccccc1-c1ccccc1)Nc1ccc(F)cc1 (stereo not drawn) 6.05%, Cc1ccc(Cn2c(=O)c3ccccc3n3c(CCC(=O)NCCN4CCOCC4)nnc23)cc1 3.95%, COc1cc(/C=C(\C#N)c2ccccn2)ccc1OCc1ccc(Cl)cc1 12.1%, Cn1c(/C(C#N)=C/c2cccc(O)c2)nc2ccccc21 12.6%, COc1cc(/C=C(\C#N)c2ccccn2)ccc1OCc1ccccc1 4.85%, Cn1c(/C(C#N)=C/c2ccc(O)cc2)nc2ccccc21 9.77%, O=C(C1CCN(S(=O)(=O)c2cccnc2)CC1)N1CCN(c2cccc(Cl)c2)CC1 3.44%, Cc1ccc2c(NC(=O)C3CC3)c(C)ccc2n1 13.3%, O=C(CCNC(=O)N1CC(=O)Nc2ccccc21)NCc1cccc(Cl)c1 8.76%, O=C(O)c1ccccc1SSc1ccccc1C(=O)O 1.77%, CCC(Sc1ccccc1C(=O)O)C(=O)O (stereo not drawn) 1.42%, CCOC(=O)C1CCN(C(=O)COc2cccc(C)c2)CC1 4.64%, CCCCn1c(N)c(N(CC(C)C)C(=O)CSc2n[nH]c(-c3ccc(C)cc3)n2)c(=O)[nH]c1=O 13%, CCOC(=O)c1sc(NC(=O)c2cc3ccccc3o2)nc1C -6.17%, CCC(=O)Nc1ccc(N2CCCCC2)c(C(=O)Nc2ccccc2C)c1 0.82%, Cc1ccccc1C(=O)Nc1ccccc1N1CCCCC1 -0.09%, Cc1ccc(NC(=S)c2ccc(N(C)C)cc2)cc1 -10.2%, CCCCOC(=O)Nc1ccc(C(=O)OC)cc1 6.13%, Cc1ccc(NC(N)=S)cc1 8.99%, CCOC(=O)c1c(C)c(C(=O)Nc2ccccc2)c(C)n1CC 10.4%, CCOC(=O)c1c(C)c(C(=O)Nc2ccc3c(c2)OCCO3)c(C)n1CC 0.47%, CCCCOC(=O)Nc1ccc(C(N)=O)cc1 12.3%, COC(=O)C1=CN(Cc2ccccc2)C=C(C(=O)OC)C1c1ccc(OC)c(OC)c1 7.64%, Cc1ccc(N(C(=O)CNC(=O)c2ccco2)C(C(=O)NC2CCCCC2)c2ccncc2)c(C)c1 (stereo not drawn) 23.9%, COC(=O)c1c(-c2ccc(F)cc2)csc1NC(=O)C1CCCO1 (stereo not drawn) 12%, COc1ccc(-c2cc(=O)oc3c(C)c(O)ccc23)cc1 6.62%, COc1ccc(-c2cc(=O)oc3cc(O)ccc23)cc1 7.73%, O=C(Nc1cccc2cccnc12)c1ccccc1Cl 1.03%, COc1ccc(C2CC(=O)N3CN(c4ccc(C)c(Cl)c4)CSC3=C2C#N)cc1OC (stereo not drawn) 36.9% and 28.8%, COc1ccc(OC)c(C2CC(=O)N3CN(c4cccc(Cl)c4C)CSC3=C2C#N)c1 (stereo not drawn) 45.4%, CCc1ccccc1N1CSC2=C(C#N)C(c3cc(OC)c(OC)cc3OC)CC(=O)N2C1 (stereo not drawn) 16.6%, COc1ccc(N2CSC3=C(C#N)C(c4cc(OC)ccc4OC)CC(=O)N3C2)c(OC)c1 (stereo not drawn) 34.1%, COc1ccc(N2CSC3=C(C#N)C(c4cc(OC)c(OC)cc4OC)CC(=O)N3C2)c(OC)c1 (stereo not drawn) 61.9%, COc1cc(C2CC(=O)N3CN(c4ccccc4C)CSC3=C2C#N)cc(OC)c1OC (stereo not drawn) -11.8%, CC(C)C[C@H](NC(=O)c1nc[nH]c1C(=O)NCc1ccc(CNC(=O)OC(C)(C)C)cc1)C(=O)OC(C)(C)C 1.84%, CCOc1cc2[nH]c(=O)n(Cc3ccccc3)c(=O)c2cc1OCC 3.82%, Cc1cc(C)c(C#N)c(N)n1 20.5%, COc1ccc(S(=O)(=O)N(CCc2ccccc2)CC(=O)NCCCO)cc1 6.27%, CN(C)S(=O)(=O)c1ccc(C(=O)Nc2ccn(C)n2)cc1 4.29%, CS(=O)(=O)N(CC(=O)N1CCC(C(N)=O)CC1)Cc1ccc(Cl)c(Cl)c1 6.63%, COc1ccccc1Nc1nc(N)nc(CN2CCN(Cc3ccc4c(c3)OCO4)CC2)n1 11.3%, CC(SCC(=O)NC12CC3CC(CC(C3)C1)C2)C(=O)O (stereo not drawn) 9.37%, Cc1ccc(-c2cc(C(F)(F)F)n3ncc(C(=O)N4CCN(C)CC4)c3n2)cc1 -2.21%, O=C(O)CC(C(=O)O)N1C(=O)/C(=C/C=C/c2ccco2)SC1=S (stereo not drawn) 53.1%, O=C(O)C(Cc1ccccc1)N1C(=O)/C(=C/c2ccccc2)SC1=S (stereo not drawn) 16%, CC(/C=C1\SC(=S)N(C(C(=O)O)C(C)C)C1=O)=C\c1ccccc1 (stereo not drawn) 15.2%, CC(=C\c1ccccc1)/C=C1/SC(=S)N(C(C(=O)O)C(C)C)C1=O (stereo not drawn) 18.4%, CCc1ccc2c(CN3CCOCC3)cc(=O)oc2c1 3.81%, COc1ccc(NC(=O)c2cc(-c3ccccc3)on2)cc1OC 6.07%, Cn1c(Oc2ccc(Cl)c3cccnc23)nc2c1c(=O)n(Cc1ccccc1Cl)c(=O)n2C 5.38%, CCCC(C(=O)NC1CCCC1)N(CCN(CC)CC)C(=O)c1snc(C(N)=O)c1N (stereo not drawn) 7.08%, CCC1CCCCN1S(=O)(=O)c1ccc(NC(=O)c2cccnc2)cc1 (stereo not drawn) 16.2%, CCC1CCCCN1S(=O)(=O)c1ccc(NC(=O)c2ccncc2)cc1 (stereo not drawn) -1.25%, CC1CCCN(S(=O)(=O)c2ccc(NC(=O)CNC3CCCC3)cc2)C1 (stereo not drawn) 4.39%, CCS(=O)(=O)c1ncc(Cl)c(C(=O)Nc2ccc(C)cc2)n1 7.02%, CC1CCN(S(=O)(=O)c2ccc(NC(=O)c3ccncc3)cc2)CC1 7.49%, CCc1noc(C)c1C(=O)Nc1ccc(S(=O)(=O)N2CCCC(C)C2)cc1 (stereo not drawn) 10%, Cc1ccc(S(=O)(=O)n2nccc2-c2c(-c3ccc(Cl)cc3)noc2C)cc1 6.88%, O=C(O)c1ccc(NC(CSCc2ccc(F)cc2)C(=O)O)c([N+](=O)[O-])c1 (stereo not drawn) -4.05%, O=C(c1cc2ccccc2o1)N1CCC(N2CCC(C(=O)N3CCCC3)CC2)CC1 5.34%, COc1ccc(/C=C2\SC(=S)N(NS(=O)(=O)c3ccccc3)C2=O)c(OC)c1 11.9%, O=S(=O)(NCC1CCCO1)c1ccc(Cl)cc1 (stereo not drawn) 1.99%, O=C(c1cc([N+](=O)[O-])ccc1N1CCCC1)N1CCCCC1 1.67%, Cc1cc(-n2c(C)cc(C(=O)CN3C(=O)NC4(CCCCCC4)C3=O)c2C)no1 -2.03%, O=C1CCCC(O)=C1C=Nc1cccc(C(F)(F)F)c1 2.45%, CC1(C)CC(=O)C(C=Nc2ccc(N)cc2)=C(O)C1 28.8%, CC1(C)CC(=O)C(C=Nc2ccccc2)=C(O)C1 -6.01%, COc1ccc(N=CC2=C(O)CCCC2=O)cc1 18.6%, Oc1c(C=Nc2ccccc2)sc2ccccc12 21.4%, O=C1CC(c2ccccc2)CC(O)=C1C=Nc1ccc(O)cc1 (stereo not drawn) 30.3%, CCOC(=O)c1cnc(-n2nc(C)cc2C)nc1NCc1ccc2c(c1)OCO2 17.1%, Cc1ccc(C)c(NC(=O)c2cc(-c3ccccc3O)n[nH]2)c1 3.34%, O=C(NC1CCCC1)C1CCN(C(=O)NCc2ccccc2)CC1 8.69%, CC(=O)c1cc2c(cc1N(C(=O)c1ccco1)C(C(=O)NC1CCCC1)c1ccccc1F)OCO2 (stereo not drawn) 1.47%, C/C(=N\NC(=O)c1cc(C)[nH]n1)c1ccc(-c2ccccc2)cc1 5.47%, CC(C(=O)NC1CCCCC1)N1C(=O)C2C3C=CC(C3)C2C1=O (stereo not drawn) 3.95%, N#CC(C#N)=C1C=CC=CN1/C(=C\c1ccccc1)C(=O)c1cccs1 4.44%, N#CC(C#N)=C1C=CC=CN1/C(=C\c1ccco1)C(=O)c1ccc(-c2ccccc2)cc1 28.2%, COCCN(CCOC)S(=O)(=O)c1ccc(C(=O)NC2CCN(Cc3ccccc3)CC2)cc1 4.79%, CCOC(=O)N1CCN(Cc2cccs2)CC1 5.2%, O=C(O)[C@H](O)[C@@H](O)C(=O)O 3.59%, O=C(O)[C@@H](O)[C@H](O)C(=O)O 16.5%, Cc1c(O)ccc2c(=O)c(-c3nncn3-c3ccccc3)coc12 2.48%, CSc1ccc(-c2nc(O)c3cnccn23)cc1 27.6%, COC(=O)c1ccc(-c2nc(O)c3cnccn23)cc1 4.33%, O=C(NNC(=O)c1ccc(O)cc1O)c1ccc(-c2ccccc2)cc1 3.4%, CC1CCCN(C(=S)Nc2ccc(Nc3ccccc3)cc2)C1 (stereo not drawn) 14.1%, OCC1CCCN(C(=S)Nc2ccc(Oc3ccccc3)cc2)C1 (stereo not drawn) 5.94%, CC(C)Sc1nc2c(c(=O)n(C)c(=O)n2C)n1Cc1ccc(Cl)cc1 3.02%, CN1CCN(c2nc3c(c(=O)n(C)c(=O)n3C)n2Cc2ccc(Cl)cc2)CC1 3.78%
